LmPK inhibitor – LmPK (Leishmania mexicana) enzyme inhibition; Q27686; purified LmPK, Kinase-Glo ATP luminescence, 1 h; Potency, µM (top dose mostly 57.5 µM), for the others: at the highest dose activity change, negative = inhibition, most hits filed as inhibitors; 0.37% of 290,000 active; AID 1721
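Pyruvate kinase activity monitored as ATP production (luciferase luminescence). Conditions: 0.1 nM enzyme, 0.5 mM PEP, 0.1 mM ADP, 1 h, RT; normalized against uninhibited and no-enzyme wells.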
RE007 growth inh – less growth of the S. pombe RE007 Vpr strain; S. pombe RE007 Vpr strain, BacTiter-Glo ATP luminescence, 24 h; Potency, µM (series often up to 92.2 µM), for the others: at the highest dose activity change, negative = less growth, actives largely listed as inhibitors; 0.21% of 360,000 active; active means well fitted falling curve with a large enough effect; inconclusive means small, poorly fitted or top-dose-only effect; inactive means no such curve, though single readings can be large or run the other way; further: nearly all actives have a fitted effect of over 50% in size
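Fission yeast RE007 carrying one integrated HIV-1 vpr copy, seeded at OD 0.01 in PMG+AL medium with 23 nL pinned compound. Grown 24 h at 30 degrees; viability read by BacTiter-Glo luminescence after 5 min.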
Tb PYK inh – blocks Trypanosoma brucei pyruvate kinase; TbPYK enzyme, Kinase-Glo Plus ATP luminescence, 45 min; Potency, µM (doses to about 76.8 µM), inactives show at the top dose activity, negative = inhibition, hits mostly inhibitors; 0.12% of 410,000 active; further: nearly all actives have a fitted effect of over 50% in size
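Luminescence from Kinase-Glo Plus, added after a 45-minute room-temperature reaction, served as the end-point read-out. The enzyme and substrate were preincubated with compound before ADP (130 uM final) initiated turnover. Concentration-effect curves came from normalized qHTS data.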
AmpC inh no detg – inhibitors of E. coli AmpC beta-lactamase without detergent. P00811. AmpC nitrocefin hydrolysis, absorbance 480 nm, 0.0001% Triton. Potency, µM (highest dose often 57.1 µM), for the others: at the top dose activity change, negative = inhibition, usual class: inhibitors. 0.52% of 330,000 active;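 further: plate controls were no compound for no effect and no enzyme for full effect; nearly all actives have a fitted effect of over 20% in size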
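AmpC (5.3 nM in the dispensed reagent) in 20 mM phosphate pH 7.0 with 0.01% (detergent screen) or 0.0001% Triton X-100 was preincubated with compounds for 15 min at room temperature. Nitrocefin was then added from an 800 uM solution, and hydrolysis was followed at 480 nm.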
AmpC detergent – blocks E. coli AmpC beta-lactamase in detergent assay. P00811. 0.041% of 370,000 active. AID 485294. AmpC hydrolysis of nitrocefin, absorbance 480 nm, 0.01% Triton. Potency, µM (doses to about 114 µM), for inactives: top-dose activity change, negative = inhibition, hits mostly inhibitors;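 further: 0% = no-compound wells and -100% = no-enzyme wells; nearly all actives have a fitted effect of over 25% in size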
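20 mM phosphate pH 7.0 + 0.01% (detergent screen) or 0.0001% Triton X-100; 5.3 nM AmpC reagent; cpd preinc 15 min RT; nitrocefin (800 uM stock) to start; A480 q20 s × 4 min; Activity was normalised to no-enzyme and no-compound control wells.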
Giardia FBPA inh-1 – blocks Giardia fructose-bisphosphate aldolase activity; purified Giardia FBPA; Potency, µM (highest dose often 59.6 µM), for inactives: at the highest dose activity, negative = inhibition, hits mostly inhibitors; 0.71% of 290,000 active; AID 2451; further: nearly all actives have a fitted effect of over 55% in size
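Giardia FBPA (40 nM reagent) was preincubated 10 min at RT with compound (up to 57.5 uM final), then substrate plus GAPDH/TPI/NAD/arsenate coupling system with diaphorase/resazurin was added; resorufin fluorescence (525/598 nm) was read after 20 min.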
Giardia growth – blocks growth of Giardia lamblia trophozoites. Potency, µM (doses to about 57.5 µM), for the others: at the highest dose activity change, negative = inhibition, actives largely listed as inhibitors. AID 2785. Giardia lamblia trophozoite growth inhibition. shares compounds with Giardia FBPA inh-1. 5% of 1,500 active;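 further: trophozoites exposed to compound for 48 h at 37 °C; nearly all actives have a fitted effect of over 70% in size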
Mammal cell tox – counter-screen for Giardia aldolase inhibitors: mammalian cell toxicity. shares compounds with Giardia FBPA inh-1. AID 2786. mammalian cell viability counter-screen, qHTS. Potency, µM (series often up to 57.5 µM), inactives show at the top dose viability change, negative = toxicity, actives largely listed as inhibitors. 4% of 1,500 active;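 further: Chinese hamster ovary cells used as mammalian cytotoxicity surrogate; viability measured as cellular ATP by luminescence; compound exposure lasted 48 h before reading; nearly all actives have a fitted effect of over 60% in size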
Giardia FBPA inh-2 – confirmation of Giardia fructose-bisphosphate aldolase inhibitors; AID 2787; purified Giardia aldolase enzyme activity, qHTS; Potency, µM (doses to about 57.5 µM), for the others: at the top dose activity change, negative = inhibition, actives largely listed as inhibitors; 5% of 1,500 active; shares compounds with Giardia FBPA inh-1; further: nearly all actives have a fitted effect of over 45% in size
Rabbit FBPA inh – blocks rabbit muscle aldolase in Giardia aldolase selectivity test | shares compounds with Giardia FBPA inh-1 | Rabbit muscle FBPA enzyme inhibition, selectivity counter-screen | Potency, µM (highest dose often 57.5 µM), inactives show at the highest dose activity, negative = inhibition, actives largely listed as inhibitors | 4% of 1,500 active | AID 2794; further: nearly all actives have a fitted effect of over 60% in size
Target sequence (P00883 whole entry, looked up): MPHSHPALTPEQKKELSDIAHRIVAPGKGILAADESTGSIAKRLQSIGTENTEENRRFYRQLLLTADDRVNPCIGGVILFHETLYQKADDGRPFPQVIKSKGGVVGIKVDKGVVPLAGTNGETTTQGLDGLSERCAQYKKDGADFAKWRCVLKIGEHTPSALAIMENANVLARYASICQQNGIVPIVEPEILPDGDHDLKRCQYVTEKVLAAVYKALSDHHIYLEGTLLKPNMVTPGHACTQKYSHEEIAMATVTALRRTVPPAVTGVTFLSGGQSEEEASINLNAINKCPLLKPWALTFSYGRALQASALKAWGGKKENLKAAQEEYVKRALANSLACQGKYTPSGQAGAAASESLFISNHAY
GAPDH coupling – counter-screen for Giardia aldolase inhibitors: GAPDH coupling enzyme. shares compounds with Giardia FBPA inh-1. GAPDH coupling enzyme counterscreen, biochemical, qHTS. Potency, µM (doses to about 57.5 µM), inactives show top-dose activity change, negative = inhibition, hits mostly inhibitors. 6% of 1,500 active; further: nearly all actives have a fitted effect of over 55% in size
Numbers without * were called inactive; ? = inconclusive; . = no result shown; [ ] = dose if it differs, or a comment. A selection: hits, their analogues and other compounds. The true share with any hit is near 1.4%. Unless noted, the call rests on the fitted dose curve; in most records, active means well fitted curve in the direction sought with a large enough effect; inconclusive means small, poorly fitted or top-dose-only effect, or another doubt; inactive means no such curve, though single readings can be large; an effect the other way counts as inactive or inconclusive. Unless noted, on the % scale 0 is the no-effect control and ±100 the full control effect; potency means the concentration at half of the fitted maximal effect.

SMILES	LmPK inhibitor	RE007 growth inh	Tb PYK inh	AmpC inh no detg	AmpC detergent	Giardia FBPA inh-1	Giardia growth	Mammal cell tox	Giardia FBPA inh-2	Rabbit FBPA inh	GAPDH coupling
COC1=CC(=O)C(C(=O)c2ccccc2)=CC1=O	.	.	.	.	.	1.1µM*	.	.	.	.	.
O=c1oc2ccccc2c(O)c1Cc1cc(Cl)c2cccnc2c1O	23%	0%	-26%	-19%	1%	10µM*	?	6%	-6%	-18%	-13%
CCOC(=O)C1CCCN(Cc2ccc(OCc3ccccc3)cc2)C1 (stereo not drawn)	-2%	-13%	4%	111%	-7%	28µM*	1%[10.4 µM]	21%	12%	8%	-7%
O=C(O)c1ccc(NC(=S)NC(=O)c2cccnc2)cc1	1%	-8%	-21%	-12%	-11%	3.5µM*	-5%[38.3 µM]	-14%	8%	15%	8%
COc1ccc(C2C(C#N)=C(N)N(c3cccnc3)C3=C2C(=O)CC(C)(C)C3)cc1OC (stereo not drawn)	2%	?	-14%	9%	?	14µM*	25%	1%	-4%	-7%	8%
C=CCn1c(SCC(=O)c2ccc(O)c(O)c2)nnc1-c1cccnc1	9%	-13%	-7%	-33%	1%	16µM*	27%[10.4 µM]	23%	-25%	-20%	-4%
CC(C)CCNC(=O)C(=O)Nc1c2c(nn1-c1ccc(Cl)cc1)CSC2	.	.	10%	.	1%	.	.	.	.	.	.
Cc1ccc(Nc2cc(C)nn2-c2nc(C)cc(=O)[nH]2)cc1	3%	?	-2%	6%	?	-28%	?	2.9µM*	-4%	-14%	-26%
O=C(NNC(=O)c1ccccn1)c1cccc([N+](=O)[O-])c1	0%	8%	-2%	-9%	-4%	10µM*	?	?	-1%	-6%	-26%
Cc1cccc(NC(=O)CSc2nc(N)c(NC(=O)c3cccs3)c(=O)[nH]2)c1	2%	0%	6%	-38%	-9%	4%	.	.	.	.	.
O=c1c2ccccc2ncn1-c1ccc(Cl)cc1Cl	3%	-15%	-5%	-6%	-1%	0%	.	.	.	.	.
CC1=C(C#N)C(=O)N(C2CCS(=O)(=O)C2)C(=O)/C1=C\c1ccc(C)o1 (stereo not drawn)	5%	.	.	13%	-12%	13µM*	47%	5%	?	?	?
S=c1[nH]nc(-c2ccc(Br)cc2)n1-c1ccc(Br)cc1	?	-4%	?	-43%	?	29%	.	.	.	.	.
CC(=O)NC(=S)Nc1ccc(NC(=S)NC(=O)c2cccs2)cc1	-9%	4%	6%	10%	-3%	.	.	.	.	.	.
CCn1c(CSc2n[nH]c(N)n2)nc2cc(C(=O)O)ccc21	0%	-17%	-15%	-24%	5%	16µM*	21%	-4%	-10%	-5%	-1%
CCn1c(CSc2nnc(-c3cccnc3)n2-c2ccccc2C)nc2cc(C(=O)O)ccc21	1%	.	.	-10%	-5%	7.9µM*	39%	10%	?	-20%	-18%
Cn1c(=O)c2c(nc(CO)n2C)n(C)c1=O	-5%	27%	2%	-20%	3%	0%	.	.	.	.	.
CC(=O)N(C)c1ccc(N=Nc2c(C)[nH]n(-c3ccccc3)c2=O)cc1	2%	-9%	0%	99%	-16%	4.5µM*	19%	0%	5%	5%	15%
CCCCOc1ccc(C(=O)Nc2cccc(C)n2)cc1	?	-23%	-11%	1%	-11%	-2%	.	.	.	.	.
Cc1ccc(S(=O)(=O)N2CCCCC2)cc1NC(=O)CNCc1ccco1	-3%	9%	20%	28%	-1%	7.9µM*	?	7%	9%	3%	1%
CCc1cccc(C)c1NC(=O)C1CCN(c2nnc(C)c3c(C)n(-c4ccccc4)nc23)CC1	.	.	3%	.	24%	.	.	.	.	.	.
